Measured values published in article PMC5540273 (PLoS ONE, 2017).

How the values were obtained:
Conditions in all cases: concentration: 1 μM, replicates: in singlicate; n = 1
IKK-alpha = tested on: T1, IKK-alpha
T1 construct: gene CHUK

IKK-beta = tested on: T2, IKK-beta
T2 construct: gene IKBKB

IKK-epsilon = tested on: T3, IKK-epsilon
T3 construct: gene IKBKE

INSRR = tested on: INSRR
INSR = tested on: INSR
IRAK1 = tested on: IRAK1
IRAK3 = tested on: IRAK3
IRAK4 = tested on: IRAK4
ITK = tested on: ITK
[1] = tested on: JAK1(JH1domain-catalytic)
[2] = tested on: JAK1(JH2domain-pseudokinase)
[3] = tested on: JAK2(JH1domain-catalytic)
[4] = tested on: JAK3(JH1domain-catalytic)
JNK1 = tested on: T4, JNK1
T4 construct: gene MAPK8

JNK2 = tested on: T5, JNK2
T5 construct: gene MAPK9

JNK3 = tested on: T6, JNK3
T6 construct: gene MAPK10

KIT-autoinhibited = tested on: KIT-autoinhibited
KIT = tested on: KIT
LATS1 = tested on: LATS1
LATS2 = tested on: LATS2
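Further: KINOMEscan kinase panel screen.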

Row | SMILES | %Inh (IKK-alpha) | %Inh (IKK-beta) | %Inh (IKK-epsilon) | %Inh (INSRR) | %Inh (INSR) | %Inh (IRAK1) | %Inh (IRAK3) | %Inh (IRAK4) | %Inh (ITK) | %Inh [1] | %Inh [2] | %Inh [3] | %Inh [4] | %Inh (JNK1) | %Inh (JNK2) | %Inh (JNK3) | %Inh (KIT-autoinhibited) | %Inh (KIT) | %Inh (LATS1) | %Inh (LATS2)
1 | O=C1NC(=O)C(c2ccccc2Cl)=C1Nc1cccc(Cl)c1 [SB-342409] | 18% | 36% | 0% | 1% | 7% | 28% | 0% | 32% | 14% | 1% | 0% | 24% | 65% | 19% | 12% | 3% | 0% | 0% | 0% | 0%
2 | Nc1ncnc2scc(-c3ccc(NC(=O)Cc4cc(F)ccc4F)cc3)c12.O=C(O)C(F)(F)F [SB-731254-M] | 4% | 0% | 45% | 65% | 15% | 0% | 16% | 0% | 0% | 0% | 49% | 27% | 0% | 35% | 19% | 18% | 87% | 100% | 13% | 36%
3 | Cc1ccc(O)cc1Nc1ccnc2ccc(C(C)(C)C)cc12 [GW856805] | 52% | 45% | 6% | 18% | 16% | 13% | 0% | 0% | 0% | 2% | 20% | 64% | 0% | 43% | 29% | 15% | 22% | 96.9% | 0% | 0%
4 | CN(C)c1ncnc2nc[nH]c12 [SKF-31736] | 23% | 15% | 0% | 9% | 0% | 43% | 0% | 4% | 0% | 0% | 34% | 0% | 30% | 23% | 0% | 0% | 19% | 0% | 0% | 0%
5 | CC(C)c1nc(-c2cccc(NS(=O)(=O)c3c(F)cccc3F)c2)c(-c2ccnc(Nc3ccc(N4CCOCC4)nc3)n2)s1.Cl [GSK1723980] | 0% | 0% | 39% | 0% | 0% | 0% | 1% | 6% | 95.7% | 0% | 44% | 36% | 92.3% | 23% | 31% | 7% | 0% | 99.9% | 4% | 0%
6 | Nc1cccc(-c2ccc3c(N)n[nH]c3c2)c1 [GSK2193613] | 0% | 0% | 11% | 0% | 0% | 10% | 0% | 0% | 10% | 0% | 12% | 8% | 0% | 18% | 13% | 3% | 83% | 23% | 0% | 27%
7 | O=C(Nc1n[nH]c2cc(-c3cccs3)ccc12)C1CC1 [SB-731284] | 57% | 73% | 0% | 0% | 40% | 35% | 9% | 45% | 0% | 0% | 22% | 40% | 0% | 57% | 33% | 48% | 39% | 58% | 0% | 5%
8 | Cc1ccc(Nc2ccnc(Nc3ccc(C)c(F)c3)n2)cc1O.Cl [GW582868] | 38% | 18% | 0% | 0% | 0% | 42% | 76% | 25% | 9% | 29% | 62% | 48% | 0% | 31% | 16% | 12% | 3% | 93.8% | 0% | 0%
9 | Cl.N#CCc1ccc(Nc2nccc(Nc3ccc(Oc4ccccc4)cc3)n2)cc1 [GW639905] | 39% | 45% | 14% | 4% | 0% | 42% | 62% | 32% | 0% | 57% | 0% | 85% | 0% | 38% | 31% | 23% | 0% | 97.4% | 5% | 0%
10 | Cc1cccc(Nc2nc(N[C@H]3CCCC[C@H]3N)ncc2C(N)=O)c1.Cl [GSK986310] | 0% | 11% | 34% | 8% | 26% | 88% | 17% | 86% | 29% | 77% | 91.4% | 87% | 80% | 62% | 36% | 27% | 0% | 37% | 18% | 7%
